# According to PubChem BioAssay AID1159580 (chemical genetic matrix, 2015):
# About 2,000 (36%) of roughly 5,500 compounds were called active. About 18% were inconclusive and are not listed. Some of the results follow. Values without a mark were called inactive. Cut-off read from the data, not from the text of the source: active = normalized growth mostly below about 0.91 (no sharp cut-off); inconclusive = no clear call, values can overlap the other calls; inactive = mostly above about 0.92.
# Experiment: chemical genetic growth profiling, strain panel (AID 1159580);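 note: tested at 20 µM; growth read once vehicle control cultures reached saturation at 30 °C; 1 = growth at the plate median or of vehicle wells; lower values mean less growth of the strain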
# Conditions: S. cerevisiae deletion strains, growth OD
# [1] = locus YAL013W, strain DEP1, hits give low values
# [2] = locus YMR307W, strain GAS1, hits give low values
structure (smiles),measurement,setting,value
COc1cc(O)c(C(=O)c2ccccc2)cc1O,normalized growth,[1],1.02
same,normalized growth,"locus YAL021C, strain ccr4, hits give low values",1.01
same,normalized growth,"locus YAL026C, strain drs2, hits give low values",0.963
same,normalized growth,"locus YAL030W, strain snc1, hits give low values",1.01
same,normalized growth,"locus YBL061C, strain skt5, hits give low values",1.01
same,normalized growth,"locus YBR009C, strain hhf1, hits give low values",0.969
same,normalized growth,"locus YBR021W, strain FUR4, hits give low values",1.07
same,normalized growth,"locus YBR023C, strain chs3, hits give low values",0.985
same,normalized growth,"locus YBR171W, strain sec66, hits give low values",1.01
same,normalized growth,"locus YBR229C, strain ROT2, hits give low values",1.02
same,normalized growth,"locus YBR231C, strain swc5, hits give low values",1.01
same,normalized growth,"locus YBR279W, strain paf1, hits give low values",0.988
same,normalized growth,"locus YCL011C, strain gbp2, hits give low values",0.971
same,normalized growth,"locus YCL016C, strain dcc1, hits give low values",0.965
same,normalized growth,"locus YCL029C, strain bik1, hits give low values",0.978
same,normalized growth,"locus YCL069W, strain vba3, hits give low values",0.996
same,normalized growth,"locus YCR088W, strain abp1, hits give low values",1
same,normalized growth,"locus YDL005C, strain med2, hits give low values",1.01
same,normalized growth,"locus YDL035C, strain GPR1, hits give low values",1.07
same,normalized growth,"locus YDL040C, strain nat1, hits give low values",1
same,normalized growth,"locus YDL074C, strain BRE1, hits give low values",1.01
same,normalized growth,"locus YDL101C, strain DUN1, hits give low values",0.998
same,normalized growth,"locus YDL185W, strain tfp1, hits give low values",0.972
same,normalized growth,"locus YDL192W, strain arf1, hits give low values",0.971
same,normalized growth,"locus YDR001C, strain nth1, hits give low values",1.02
same,normalized growth,"locus YDR069C, strain doa4, hits give low values",1.02
same,normalized growth,"locus YDR101C, strain arx1, hits give low values",1.01
same,normalized growth,"locus YDR137W, strain rgp1, hits give low values",0.857
same,normalized growth,"locus YDR159W, strain sac3, hits give low values",0.973
same,normalized growth,"locus YDR162C, strain NBP2, hits give low values",1.02
same,normalized growth,"locus YDR195W, strain ref2",1.03
same,normalized growth,"locus YDR297W, strain sur2, hits give low values",0.99
same,normalized growth,"locus YDR318W, strain mcm21, hits give low values",0.963
same,normalized growth,"locus YDR334W, strain swr1, hits give low values",1.03
same,normalized growth,"locus YDR335W, strain msn5, hits give low values",0.988
same,normalized growth,"locus YDR388W, hits give low values",0.979
same,normalized growth,"locus YDR392W, strain spt3, hits give low values",0.705 (active)
same,normalized growth,"locus YDR502C, strain sam2, hits give low values",0.965
same,normalized growth,"locus YEL003W, strain gim4, hits give low values",0.985
same,normalized growth,"locus YEL037C, strain rad23, hits give low values",1.01
same,normalized growth,"locus YEL061C, strain CIN8 (second series), hits give low values",1.01
same,normalized growth,"locus YEL061C, strain CIN8, hits give low values",1.03
same,normalized growth,"locus YER015W, strain faa2, hits give low values",0.966
same,normalized growth,"locus YER016W, strain bim1, hits give low values",1
same,normalized growth,"locus YER110C, hits give low values",0.964
same,normalized growth,"locus YER111C, strain swi4, hits give low values",1.02
same,normalized growth,"locus YER155C, strain BEM2 (second series), hits give low values",0.764 (active)
same,normalized growth,"locus YER155C, strain BEM2, hits give low values",1.01
same,normalized growth,"locus YER167W, strain BCK2, hits give low values",1
same,normalized growth,"locus YFR010W, strain ubp6, hits give low values",1.03
same,normalized growth,"locus YGL078C, strain dbp3, hits give low values",0.937
same,normalized growth,"locus YGL086W, strain mad1, hits give low values",0.974
same,normalized growth,"locus YGL167C, strain pmr1, hits give low values",0.999
same,normalized growth,"locus YGL173C, strain kem1, hits give low values",1
same,normalized growth,"locus YGL227W, strain vid30, hits give low values",1.01
same,normalized growth,"locus YGL240W, strain doc1, hits give low values",0.944
same,normalized growth,"locus YGL248W, strain PDE1, hits give low values",1.05
same,normalized growth,"locus YGL253W, strain hxk2, hits give low values",1.04
same,normalized growth,"locus YGR135W, strain pre9, hits give low values",0.923
same,normalized growth,"locus YGR252W, strain gcn5, hits give low values",1
same,normalized growth,"locus YHR013C, strain ard1, hits give low values",1.05
same,normalized growth,"locus YHR027C, strain rpn1, hits give low values",1.02
same,normalized growth,"locus YHR079C, strain IRE1 (second series), hits give low values",0.959
same,normalized growth,"locus YHR094C, strain hxt1, hits give low values",0.974
same,normalized growth,"locus YHR129C, strain ARP1, hits give low values",1.02
same,normalized growth,"locus YHR142W, strain chs7, hits give low values",1.01
same,normalized growth,"locus YHR200W, strain rpn10, hits give low values",0.968
same,normalized growth,"locus YIL066C, strain RNR3, hits give low values",1.03
same,normalized growth,"locus YIL073C, strain SPO22, hits give low values",1
same,normalized growth,"locus YIL125W, strain kgd1, hits give low values",1
same,normalized growth,"locus YIR030C, strain dcg1, hits give low values",0.976
same,normalized growth,"locus YJL092W, strain hpr5, hits give low values",1.01
same,normalized growth,"locus YJL095W, strain BCK1 (second series), hits give low values",0.996
same,normalized growth,"locus YJL095W, strain BCK1, hits give low values",0.978
same,normalized growth,"locus YJL115W, strain asf1, hits give low values",1.02
same,normalized growth,"locus YJL129C, strain trk1, hits give low values",0.948
same,normalized growth,"locus YJL134W, strain LCB3, hits give low values",1
same,normalized growth,"locus YJL154C, strain vps35, hits give low values",1.02
same,normalized growth,"locus YJL164C, strain tpk1, hits give low values",0.958
same,normalized growth,"locus YJL166W, strain qcr8, hits give low values",0.993
same,normalized growth,"locus YJL168C, strain set2, hits give low values",0.989
same,normalized growth,"locus YJL187C, strain SWE1 (second series), hits give low values",0.993
same,normalized growth,"locus YJL187C, strain SWE1, hits give low values",0.996
same,normalized growth,"locus YKL009W, strain mrt4, hits give low values",0.892
same,normalized growth,"locus YKL068W, hits give low values",0.982
same,normalized growth,"locus YKL085W, strain MDH1 (second series), hits give low values",0.97
same,normalized growth,"locus YKL085W, strain MDH1, hits give low values",0.97
same,normalized growth,"locus YKL160W, strain elf1, hits give low values",0.945
same,normalized growth,"locus YKR001C, strain vps1, hits give low values",1.01
same,normalized growth,"locus YKR026C, strain gcn3, hits give low values",1.02
same,normalized growth,"locus YKR091W, strain srl3, hits give low values",1.01
same,normalized growth,"locus YLL001W, strain dnm1, hits give low values",0.951
same,normalized growth,"locus YLL026W, hits give low values",1.01
same,normalized growth,"locus YLL041C, strain sdh2, hits give low values",1.01
same,normalized growth,"locus YLR027C, strain aat2, hits give low values",1.01
same,normalized growth,"locus YLR039C, strain RIC1, hits give low values",0.963
same,normalized growth,"locus YLR058C, strain SHM2, hits give low values",1.01
same,normalized growth,"locus YLR102C, strain apc9, hits give low values",0.97
same,normalized growth,"locus YLR221C, strain rsa3, hits give low values",0.988
same,normalized growth,"locus YLR258W, strain gsy2, hits give low values",0.962
same,normalized growth,"locus YLR262C, strain YPT6 (second series), hits give low values",0.768 (active)
same,normalized growth,"locus YLR268W, strain sec22, hits give low values",0.976
same,normalized growth,"locus YLR320W, strain mms22, hits give low values",0.944
same,normalized growth,"locus YLR330W, strain CHS5, hits give low values",1.02
same,normalized growth,"locus YLR342W, strain FKS1, hits give low values",0.993
same,normalized growth,"locus YLR357W, strain rsc2, hits give low values",0.994
same,normalized growth,"locus YLR370C, strain arc18, hits give low values",1
same,normalized growth,"locus YLR371W, strain rom2, hits give low values",0.966
same,normalized growth,"locus YLR384C, strain iki3, hits give low values",0.996
same,normalized growth,"locus YLR418C, strain cdc73, hits give low values",1.03
same,normalized growth,"locus YML016C, strain PPZ1, hits give low values",1.01
same,normalized growth,"locus YML032C, strain rad52, hits give low values",0.967
same,normalized growth,"locus YML120C, strain ndi1, hits give low values",0.965
same,normalized growth,"locus YML124C, strain tub3, hits give low values",0.97
same,normalized growth,"locus YMR058W, strain fet3, hits give low values",1.02
same,normalized growth,"locus YMR078C, strain ctf18, hits give low values",0.952
same,normalized growth,"locus YMR125W, strain sto1, hits give low values",1.01
same,normalized growth,"locus YMR129W, hits give low values",1
same,normalized growth,"locus YMR205C, strain PFK2, hits give low values",0.991
same,normalized growth,"locus YMR223W, strain ubp8, hits give low values",0.932
same,normalized growth,"locus YMR231W, strain pep5, hits give low values",1.01
same,normalized growth,[2],1.19
same,normalized growth,"locus YNL067W, strain RPL9B, hits give low values",1.01
same,normalized growth,"locus YNL071W, strain lat1, hits give low values",0.982
same,normalized growth,"locus YNL209W, strain ssb2, hits give low values",0.947
same,normalized growth,"locus YNL233W, strain BNI4, hits give low values",1.04
same,normalized growth,"locus YNL248C, strain rpa49, hits give low values",1.03
same,normalized growth,"locus YNL250W, strain rad50, hits give low values",0.924
same,normalized growth,"locus YNL271C, strain bni1, hits give low values",0.951
same,normalized growth,"locus YNL298W, strain CLA4, hits give low values",0.995
same,normalized growth,"locus YNL307C, strain MCK1, hits give low values",0.971
same,normalized growth,"locus YNL322C, strain KRE1 (second series), hits give low values",0.973
same,normalized growth,"locus YNR049C, strain mso1, hits give low values",1.03
same,normalized growth,"locus YNR052C, strain pop2, hits give low values",0.96
same,normalized growth,"locus YOL012C, strain htz1",1.3
same,normalized growth,"locus YOL147C, strain pex11, hits give low values",0.979
same,normalized growth,"locus YOR001W, strain rrp6, hits give low values",0.995
same,normalized growth,"locus YOR061W, strain CKA2, hits give low values",1.01
same,normalized growth,"locus YOR069W, strain VPS5, hits give low values",0.999
same,normalized growth,"locus YOR070C, strain gyp1, hits give low values",0.983
same,normalized growth,"locus YOR080W, strain dia2, hits give low values",1.02
same,normalized growth,"locus YOR083W, strain WHI5, hits give low values",0.933
same,normalized growth,"locus YOR106W, strain vam3, hits give low values",0.917
same,normalized growth,"locus YOR136W, strain idh2, hits give low values",0.977
same,normalized growth,"locus YOR144C, strain elg1, hits give low values",0.976
same,normalized growth,"locus YOR184W, strain ser1, hits give low values",1.07
same,normalized growth,"locus YOR265W, strain rbl2, hits give low values",1.01
same,normalized growth,"locus YOR270C, strain vph1, hits give low values",0.974
same,normalized growth,"locus YOR290C, strain snf2, hits give low values",0.946
same,normalized growth,"locus YOR316C, strain cot1, hits give low values",0.958
same,normalized growth,"locus YPL051W, strain arl3, hits give low values",0.924
same,normalized growth,"locus YPL078C, strain atp4, hits give low values",0.952
same,normalized growth,"locus YPL106C, strain sse1, hits give low values",0.943
same,normalized growth,"locus YPL240C, strain hsp82, hits give low values",0.997
same,normalized growth,"locus YPR119W, strain clb2, hits give low values",0.95
same,normalized growth,"locus YPR141C, strain kar3, hits give low values",0.96
same,normalized growth,"locus YPR163C, strain tif3, hits give low values",0.94
same,normalized growth,"locus YPR167C, strain met16, hits give low values",0.953
same,normalized growth,"strain wtn01, hits give low values",0.998
COc1cc(C(O)C(=O)O)ccc1O (stereo unspecified),normalized growth,[1],0.996
same,normalized growth,"locus YAL040C, strain CLN3, hits give low values",0.984
same,normalized growth,"locus YCL061C, strain MRC1 (second series), hits give low values",0.994
same,normalized growth,"locus YDR150W, strain NUM1, hits give low values",0.994
same,normalized growth,"locus YDR363W, strain ESC2, hits give low values",1.01
same,normalized growth,"locus YER002W, strain NOP16, hits give low values",1.03
same,normalized growth,"locus YGR078C, strain PAC10, hits give low values",1
same,normalized growth,"locus YJR075W, strain HOC1, hits give low values",0.991
same,normalized growth,[2],0.989
same,normalized growth,"locus YNL128W, strain TEP1, hits give low values",0.986
same,normalized growth,"locus YNL153C, strain GIM3, hits give low values",1.01
same,normalized growth,"locus YNL175C, strain NOP13, hits give low values",0.992
same,normalized growth,"locus YNL197C, strain WHI3, hits give low values",1.01
same,normalized growth,"locus YNL224C, strain SQS1, hits give low values",1.02
same,normalized growth,"locus YNL322C, strain KRE1, hits give low values",0.998
same,normalized growth,"locus YOR083W, strain WHI5 (second series), hits give low values",1.01
same,normalized growth,"locus YPL055C, strain LGE1, hits give low values",1.01
